Test results from PubChem BioAssay (NCI).
Values joined by “and” are separate entries in the source; they are usually repeats but may differ in a detail not shown here. Equal entries are not always repeated. About 79,000 compounds went through this panel and 15% of them were active in at least one assay; those are over-represented in the sample as a whole. The source holds several records for some structures; these can differ, active in one and inactive in another. Active and inactive are the calls of the source. Cut-off read from the data, not from the text of the source: active = growth inhibition above about 70%; inactive = the rest.

Key:
[1] = NCI Yeast Anticancer Drug Screen. Data for the rad50 strain (AID 155);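 note: 0% = growth of vehicle-only cultures of the same strain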; details: S. cerevisiae rad50 strain growth inhibition, stronger effect = higher value
How it was run: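 DNA repair mutant yeast, compound exposure, growth read-out; inhibition is taken relative to vehicle.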

[2] = NCI Yeast Anticancer Drug Screen. Data for the mec2-1 strain (AID 157); details: S. cerevisiae mec2-1 strain, stronger effect = higher value
How it was run: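 Readout is yeast growth inhibition, normalised to vehicle-treated controls, in the mec2-1 strain exposed to compound.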

[3] = NCI Yeast Anticancer Drug Screen. Data for the sgs1 mgt1 strain (AID 161);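 note: 0% = growth of cultures given vehicle only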; details: S. cerevisiae sgs1 mgt1 strain, stronger effect = higher value
How it was run: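 Compounds are added to genetically altered yeast, and growth is compared with cultures given vehicle alone to give percent inhibition.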

[4] = NCI Yeast Anticancer Drug Screen. Data for the cln2 rad14 strain (AID 165);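 note: 0% = growth equal to vehicle treated cultures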; details: S. cerevisiae cln2 rad14 strain, stronger effect = higher value
How it was run: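 Relative to vehicle controls, growth inhibition of compound-treated cln2 rad14 yeast was recorded.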

[5] = NCI Yeast Anticancer Drug Screen. Data for the bub3 strain (AID 167); details: S. cerevisiae bub3 mutant strain, stronger effect = higher value
How it was run: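 In this screen, a yeast mutant lacking normal mitotic checkpoint function is challenged with compound. Relative growth versus vehicle gives the inhibition value.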

[6] = NCI Yeast Anticancer Drug Screen. Data for the mlh1 rad18 strain (AID 175); details: S. cerevisiae mlh1 rad18 strain growth inhibition, stronger effect = higher value
How it was run: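 Test agents were incubated with a yeast strain of defined genotype (DNA damage repair defect). Inhibition of growth was derived by comparison with vehicle-exposed cultures.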

[7] = at 5.0 µM (retest, dose inferred, filed as 0.5)
[8] = at 50.0 µM (retest, dose inferred, filed as 5.0)

Row | SMILES | growth inhibition [1, 7] | growth inhibition [1, 8] | growth inhibition ([1]; at 50.0 µM) | growth inhibition [2, 7] | growth inhibition [2, 8] | growth inhibition ([2]; at 50.0 µM) | growth inhibition [3, 7] | growth inhibition [3, 8] | growth inhibition ([3]; at 50.0 µM) | growth inhibition [4, 7] | growth inhibition [4, 8] | growth inhibition ([4]; at 50.0 µM) | growth inhibition [5, 7] | growth inhibition [5, 8] | growth inhibition ([5]; at 50.0 µM) | growth inhibition [6, 7] | growth inhibition [6, 8] | growth inhibition ([6]; at 50.0 µM)
1 | COc1ccc2cc(C(C)=O)c3ccccc3c2c1 | 11% (inactive) | 93% (active) | 94.2% (active) | -34% (inactive) | 95% (active) | 86.5% (active) | 1% (inactive) | 88% (active) | 96.2% (active) | -2% (inactive) | 77% (active) | -8.2% (inactive) | -68% (inactive) | 94% (active) | 2.7% (inactive) | 2% (inactive) | 95% (active) | 97% (active)
2 | O=C(CC1(O)C(=O)Nc2ccccc21)c1ccc(Cl)c(Cl)c1 (stereo not given) | -5% (inactive) | 26% (inactive) | 84% (active) | -4% (inactive) | 29% (inactive) | 39% (inactive) | 1% (inactive) | 41% (inactive) | 73.4% (active) | -5% (inactive) | -12% (inactive) | 72% (active) | -4% (inactive) | 31% (inactive) | 77.2% (active) | -4% (inactive) | 31% (inactive) | 88.3% (active)
3 | COc1c(O)cc2oc3cc(O)c(CC=C(C)C)c(O)c3c(=O)c2c1CC=C(C)C | 98% (active) | 89% (active) | 86.8% (active) and 87.2% (active) | 99% (active) | 91% (active) and 93% (active) | 89.2% (active) and 90% (active) | 99% (active) | 89% (active) | 90.3% (active) and 89.4% (active) | 51% (inactive) and 42% (inactive) | 83% (active) and 86% (active) | 85.2% (active) and 86.2% (active) | 98% (active) | 87% (active) and 86% (active) | 86.1% (active) and 87% (active) | 99% (active) and 98% (active) | 81% (active) and 87% (active) | 87.2% (active)
4 | COc1ccc2[nH]c3c(C)c4ccncc4c(C)c3c2c1 | 95% (active) | 99% (active) | 92.6% (active) and 99% (active) | 40% (inactive) | 99% (active) | 93.7% (active) and 99.5% (active) | 39% (inactive) | 99% (active) | 93.2% (active) and 99.4% (active) | 21% (inactive) | 99% (active) | 91.8% (active) and 99% (active) | 30% (inactive) | 99% (active) | 92.7% (active) and 99.3% (active) | 55% (inactive) | 99% (active) | 92.8% (active) and 99.4% (active)
5 | c1ccc(-c2nc3ccccc3[nH]2)cc1 | 1% (inactive) | 28% (inactive) | 6.4% (inactive) and 34.6% (inactive) | -3% (inactive) | 19% (inactive) | -5.55% (inactive) and 5.3% (inactive) | -11% (inactive) | 29% (inactive) | -8.85% (inactive) and 1% (inactive) | 4% (inactive) | 39% (inactive) | -50.4% (inactive) and -4.4% (inactive) | 0% (inactive) | 24% (inactive) | -13.2% (inactive) and -5.15% (inactive) | 0% (inactive) | 74% (active) | -0.55% (inactive) and 43% (inactive)
6 | COc1ccc(/C=C/NC=O)cc1 | -2% (inactive) | -1% (inactive) | -17.2% (inactive) | -3% (inactive) | 0% (inactive) | 0.35% (inactive) | -2% (inactive) | -1% (inactive) | -9.6% (inactive) | -2% (inactive) | 4% (inactive) | -8.25% (inactive) | 1% (inactive) | 6% (inactive) | 19.8% (inactive) | -3% (inactive) | -2% (inactive) | 28.9% (inactive)
7 | CCCCCCCCCCCCCCCCCC(=O)NCCO | -3% (inactive) | -6% (inactive) | -12.3% (inactive) and 16.8% (inactive) | -1% (inactive) | -5% (inactive) | -6.6% (inactive) and -7.3% (inactive) | 0% (inactive) | -4% (inactive) | -20.2% (inactive) and -8.5% (inactive) | 1% (inactive) | -8% (inactive) | -23.9% (inactive) and 37.4% (inactive) | 4% (inactive) | 7% (inactive) | -3.75% (inactive) and 1.55% (inactive) | 0% (inactive) | -8% (inactive) | 3.7% (inactive) and 10.8% (inactive)
8 | C=CCOC(=O)c1ccc(C(=O)OCC=C)cc1 | -5% (inactive) | -77% (inactive) | 50.6% (inactive) | -11% (inactive) | -32% (inactive) | 52.2% (inactive) | -1% (inactive) | -13% (inactive) | 78.5% (active) | 4% (inactive) | -26% (inactive) | 39.4% (inactive) | 6% (inactive) | -53% (inactive) | 44.8% (inactive) | 0% (inactive) | -41% (inactive) | 64.3% (inactive)
9 | C=CCC(O)c1ccc(C(C)C)cc1 (stereo not given) | 3% (inactive) | 7% (inactive) | 18.9% (inactive) and -7.9% (inactive) | 1% (inactive) | -3% (inactive) | -7.55% (inactive) and -1.05% (inactive) | -2% (inactive) | 1% (inactive) | -5.65% (inactive) and 13.1% (inactive) | -3% (inactive) | 0% (inactive) | -5% (inactive) and 16.4% (inactive) | 10% (inactive) | 16% (inactive) | -2.85% (inactive) and -2.2% (inactive) | 0% (inactive) | 7% (inactive) | 15.4% (inactive) and -13.9% (inactive)
10 | O=C(O)c1ccc(Nc2cnc3ccc(C(F)(F)F)cc3n2)cc1 | 18% (inactive) | 16% (inactive) | 60.9% (inactive) | 4% (inactive) | 12% (inactive) | 41.2% (inactive) | 10% (inactive) | 13% (inactive) | 18.2% (inactive) | 5% (inactive) | 12% (inactive) | -0.05% (inactive) | 5% (inactive) | 12% (inactive) | 4.9% (inactive) | 16% (inactive) | 16% (inactive) | 6.7% (inactive)
11 | CNC(=O)N(C)CN(C)C(=O)NC | 0% (inactive) | 9% (inactive) | 17.1% (inactive) and 17.2% (inactive) | -1% (inactive) | 2% (inactive) | -11.9% (inactive) and 17.7% (inactive) | -3% (inactive) | 7% (inactive) | 4% (inactive) and 19.8% (inactive) | -4% (inactive) | -9% (inactive) | 26.8% (inactive) and 18.6% (inactive) | -5% (inactive) | -8% (inactive) | 2.8% (inactive) and -19.9% (inactive) | -5% (inactive) | 7% (inactive) | 3.75% (inactive) and 40.1% (inactive)
12 | CC[N+](CC)=c1ccc2nc3c(cc(N)c4ccccc43)oc-2c1 | -8% (inactive) | 42% (inactive) | 71.5% (active) and -20.9% (inactive) | -1% (inactive) | 39% (inactive) | 52.5% (inactive) and -17.7% (inactive) | -9% (inactive) | 42% (inactive) | 38.1% (inactive) | -14% (inactive) | 7% (inactive) | 38% (inactive) | -4% (inactive) | 19% (inactive) | 63% (inactive) | -6% (inactive) | 27% (inactive) | 68.8% (inactive) and -28.9% (inactive)
13 | Cc1c(OCc2cccc3ccccc23)ccc2c(=O)cc(SCCN3CCOCC3)oc12 | 10% (inactive) | 25% (inactive) | 65.7% (inactive) | -1% (inactive) | 13% (inactive) | 30.2% (inactive) | 6% (inactive) | 49% (inactive) | 83% (active) | 5% (inactive) | 37% (inactive) | 25.1% (inactive) | 7% (inactive) | 47% (inactive) | 13.6% (inactive) | 7% (inactive) | 35% (inactive) | 73.3% (active)
14 | CCOC(=O)C1=C(C(=O)c2ccc(C)cc2)C(c2cccc([N+](=O)[O-])c2)C(C(=O)c2ccc(C)cc2)=C(C(=O)OCC)N1 | 4% (inactive) | 55% (inactive) | 60.6% (inactive) | 3% (inactive) | 69% (inactive) | 78% (active) | 8% (inactive) | 47% (inactive) | 61.1% (inactive) | -3% (inactive) | 2% (inactive) | 19.3% (inactive) | 2% (inactive) | 61% (inactive) | 76.2% (active) | 0% (inactive) | -17% (inactive) | 78.9% (active)
15 | N#CC(=C1C=CC(=NOC(=O)Nc2cccc3ccccc23)C=C1)c1ccccc1 | 44% (inactive) | 99% (active) | 97.8% (active) | 35% (inactive) | 99% (active) | 97.7% (active) | 51% (inactive) | 100% (active) | 98.5% (active) | 10% (inactive) | 99% (active) | 97.7% (active) | 62% (inactive) | 99% (active) | 98.3% (active) | 30% (inactive) | 99% (active) | 97.5% (active)
